The values below come from PubChem BioAssay.

The structures appear in SMILES notation. Calls of active or inactive are those of the source.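 The calls were made as follows, unless noted: active = visually confirmed hit in the image check and inhibition above 20%; inconclusive = visually confirmed hit but inhibition not above 20%; inactive = no visual hit in the image check.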

Usually inhibition stands for the change of the read-out against control, counted positive when it falls.

Test [1] is described as follows: inhibitors of TNFa-induced NFkB p65 translocation, primary screen, imaging, HUVEC, MLSMR starter and 10KST1 sets (AID 438;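 active = inhibition above 20% together with a positive visual image hit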;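 also: compound added about 3h40 before a 20 min TNFalpha stimulation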;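 as to inhibition: signal is the nuclear over cytoplasmic p65 intensity ratio per well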). As to conditions: HUVEC TNFa-induced p65 nuclear translocation; cell count: measured here: nuclei count (cytotoxicity indicator), at 2.08 µM; inhibition: at 2 µM, stronger effect = higher value, 0% TNFa-plus-vehicle, 100% no-TNFa wells.
Test [2] can be described thus: reduction of polyQ htt aggregates in cells – imaging, exon1htt(103Q)mCFP cells, high-content imaging, primary screen (AID 483;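 active = visual image review flags a hit and inhibition of aggregation exceeds 20%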;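 also: compound exposure lasted 3 days before fixation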;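 as to nuclei count: percent of the per-plate median nuclei count of sample wells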). Particulars: exon1htt(103Q)mCFP cell line, aggregate imaging, at 2 µM; inhibition of aggregation: stronger effect = higher value; nuclei count: measured here: cell count, toxicity.
Test [3] is described as follows: endothelial E-selectin expression blockers – imaging, HUVEC, immunofluorescence, MLSMR starter and 10KST1 sets, primary screen (AID 487).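 As to inhibition: signal is fraction of cell area covered by stained E-selectin grains.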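 As to nuclei count: 100% = median nuclei count of all wells on the same plate.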 As to conditions: HUVEC TNFalpha-induced E-selectin immunofluorescence imaging, at 2 µM; inhibition: stronger effect = higher value; nuclei count: measured here: cell number, toxicity.
Test [4] addresses Voltage-gated potassium channel subunit beta-2 (Rattus norvegicus) (UniProt P62483). As to the kind of experiment: inhibitors of rat Kvbeta2 reductase activity – biochemical, NADPH fluorescence, primary screen (AID 622;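 active = fluorescence slope higher than the sample average by over 3 SD, cut at about -0.22 in these data, passing the limit was not always enough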;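 also: slope of raw intensity against log time taken from 70 to 1610 s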). Particulars: recombinant KvBeta, 4-cyanobenzaldehyde reduction, at 10 µM, stronger effect = higher value.
The target is the same in test [5]. Briefly: enhancers of rat Kvbeta2 NADPH turnover – biochemical, NADPH fluorescence, primary screen (AID 623;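 active = NADPH fluorescence slope more negative than the mean of all samples by about 3 SD, 99.7% confidence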;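 also: fluorescence intensity change per second fitted from 20 to 320 s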). As to conditions: Recombinant KvBeta, NADPH fluorescence decrease slope, 10 min; at 10 µM; stronger effect = lower value.
For test [6], the target named is Alpha-2C adrenergic receptor (Homo sapiens) (UniProt P18825). As to the kind of experiment: compounds altering alpha2C-coupled GIRK flux – cell-based, HEK293 alpha2C/GIRK1/2, thallium flux, primary screen (AID 624;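 active = fluorescence slope after compound addition differing from the mean of all screened samples at 99.7% confidence, in either direction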;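 also: slope of fluorescence ratio to pre-addition baseline per second over 15 to 24 s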). Particulars: thallium flux BTC fluorescence, at 10 µM, actives lie on both sides.
The nature of test [7]: blockers of RIG-like receptor reporter activation – cell-based, Sendai virus stimulus, luciferase, 10K MLSCN set, TLR/RLR signaling modifier project, primary screen (AID 602276;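 active = inhibition at or above 50% at 10 µM; inactive = inhibition below 50%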;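 also: firefly luciferase from ISG56 promoter only with Renilla not read in this screen; 0% = Sendai virus plus DMSO and 100% = medium plus DMSO without virus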). Particulars: HEK293 RL24 IRF3 luciferase reporter, at 10 µM, stronger effect = higher value. In general terms: In a reporter assay the amount or activity of a reporter protein is the signal.
Test [8] is described as follows: TLR3 IRF3 reporter activation blockers – cell-based, poly I:C stimulus, luciferase, 10K MLSCN set, primary screen (AID 602277;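 active = inhibition of the reporter signal at or above 50%; inactive = inhibition below 50%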). As to conditions: HEK293-TLR3 RL24 IRF3 luciferase reporter, at 10 µM, stronger effect = higher value.

Alpha-2C adrenergic receptor (Homo sapiens), sequence (P18825 whole entry, looked up): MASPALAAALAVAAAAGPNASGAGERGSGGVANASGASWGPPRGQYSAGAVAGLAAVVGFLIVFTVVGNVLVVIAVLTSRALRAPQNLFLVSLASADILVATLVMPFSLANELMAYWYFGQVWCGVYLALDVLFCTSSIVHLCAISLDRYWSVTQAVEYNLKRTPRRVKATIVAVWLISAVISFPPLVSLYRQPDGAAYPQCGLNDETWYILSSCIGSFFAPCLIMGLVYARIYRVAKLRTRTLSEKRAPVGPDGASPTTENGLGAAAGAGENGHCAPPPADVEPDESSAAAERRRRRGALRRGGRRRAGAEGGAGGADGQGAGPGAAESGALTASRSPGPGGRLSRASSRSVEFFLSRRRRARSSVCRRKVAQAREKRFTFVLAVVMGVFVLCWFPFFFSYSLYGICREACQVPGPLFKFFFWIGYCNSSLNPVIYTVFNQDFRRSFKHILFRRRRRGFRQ
Voltage-gated potassium channel subunit beta-2 (Rattus norvegicus), sequence (P62483 whole entry, looked up): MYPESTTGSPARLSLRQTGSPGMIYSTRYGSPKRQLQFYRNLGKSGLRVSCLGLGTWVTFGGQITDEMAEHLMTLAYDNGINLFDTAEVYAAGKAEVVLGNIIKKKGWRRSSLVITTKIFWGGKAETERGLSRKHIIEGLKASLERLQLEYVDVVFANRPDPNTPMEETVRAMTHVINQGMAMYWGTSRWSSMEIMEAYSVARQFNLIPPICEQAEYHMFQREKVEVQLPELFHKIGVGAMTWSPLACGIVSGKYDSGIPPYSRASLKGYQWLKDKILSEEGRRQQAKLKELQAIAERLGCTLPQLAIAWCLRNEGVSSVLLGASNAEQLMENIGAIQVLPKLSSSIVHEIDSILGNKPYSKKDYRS

Regarding `CCN1CCCC1CNC(=O)c1cc2c(=O)n(C)c3ccccc3c2n1C` (stereo not given), in test [1], the cell count was determined as 656. In addition, the inhibition in test [1] was -5% (inactive); in test [3], -41.6% (inactive); in test [7] it was 2.48% (inactive); in test [8], 40.8% (inactive). Moreover, in test [2], the inhibition of aggregation is -28.9% (inactive). Also, the results for the nuclei count in test [2] and in test [3] were 113% and 114%, respectively. Moreover, in test [4], the fluorescence slope was -0.55 (inactive). In addition, in test [5], the NADPH fluorescence slope was 2.6e-06 (inactive). For the same molecule, the slope in test [6] is 0.00775 (inactive).
Regarding `CN(C(=O)c1ccco1)c1nnc(C23CC4CC(CC(C4)C2)C3)s1`, the cell count in test [1] was 681. Further, the inhibition in test [1] is -10% (inactive); in test [3] it was -1.5% (inactive); in test [7], -30.3% (inactive); in test [8] it was -32.2% (inactive). Moreover, in test [2], the inhibition of aggregation is -1.7% (inactive). Besides, the nuclei count in test [2] stood at 110%; in test [3], 126%. For the same molecule, the fluorescence slope in test [4] was -0.408 (inactive). Besides, the NADPH fluorescence slope in test [5] was -1.5e-05 (inactive). Further, the slope in test [6] was 0.00459 (inactive).
For `Cc1cc(NC(=O)CSc2nc3ccccc3n2CC(=O)N2CCCCC2)no1`, the cell count in test [1] amounted to 722. In addition, the inhibition in test [1] is -2% (inactive); in test [3], -70.8% (inactive); in test [7], 14.5% (inactive); in test [8] it was 29.1% (inactive). Besides, the inhibition of aggregation in test [2] was -15% (inactive). For the same molecule, the nuclei count turned out to be 108% in test [2] and 119% in test [3]. For the same molecule, in test [4], the fluorescence slope was -0.475 (inactive). In test [5], the NADPH fluorescence slope was -4.9e-05 (inactive). The slope in test [6] is 0.00628 (inactive).
On to `Cn1c(=N)n(CC(=O)O)c2ccccc21`, for which the cell count in test [1] was found to be 681. For the same molecule, the inhibition in test [1] was -13.8% (inactive); in test [3] it was -51.5% (inactive); in test [7], 9.99% (inactive); in test [8], 11.8% (inactive). In addition, the inhibition of aggregation in test [2] is 6.2% (inactive). Moreover, the nuclei count in test [2] came out at 114%; in test [3], 131%. Besides, the fluorescence slope in test [4] is -0.595 (inactive). In addition, in test [5], the NADPH fluorescence slope was -2.3e-05 (inactive). The slope in test [6] was 0.00551 (inactive).
In the case of `CCN(CC)S(=O)(=O)c1ccc2[nH]cc(C(=O)NCCC3=CCCCC3)c(=O)c2c1`, in test [1], the cell count came out at 344. Further, the inhibition in test [1] is 8.4% (inactive); in test [3] it was 96.3% (active); in test [7], 12% (inactive); in test [8], 6.76% (inactive). In test [2], the inhibition of aggregation is -4.1% (inactive). Besides, the values for the nuclei count in test [2] and in test [3] were 71.6% and 91%, respectively. In test [4], the fluorescence slope is -0.498 (inactive). In addition, the NADPH fluorescence slope in test [5] is -4.6e-05 (inactive). Further, in test [6], the slope is 0.00467 (inactive).
With `Cc1ccc(N(CC(=O)NCC2CCCO2)S(C)(=O)=O)cc1Cl` (stereo not given), the cell count in test [1] is 478. For the same molecule, the inhibition in test [1] is -4.5% (inactive); in test [3], -59.9% (inactive); in test [7], 23.8% (inactive); in test [8] it was 12.4% (inactive). The inhibition of aggregation in test [2] is 0.2% (inactive). Also, the values for the nuclei count in test [2] and in test [3] were 114% and 121%, respectively. For the same molecule, the fluorescence slope in test [4] is -0.292 (inactive). For the same molecule, the NADPH fluorescence slope in test [5] is -1.4e-05 (inactive). Besides, the slope in test [6] was 0.00598 (inactive).
For `COc1ccc(CN(Cc2nc3ccccc3c(=O)[nH]2)C(=O)NC2CCCCC2)cc1`, the cell count in test [1] came out at 389. In addition, the inhibition in test [1] was -8.4% (inactive); in test [3], -95.3% (inactive); in test [7], 15.1% (inactive); in test [8], 29.3% (inactive). In addition, in test [2], the inhibition of aggregation is 4.6% (inactive). Moreover, the values for the nuclei count in test [2] and in test [3] were 100% and 84.3%, respectively. The fluorescence slope in test [4] was -0.359 (inactive). Moreover, the NADPH fluorescence slope in test [5] is -2.1e-05 (inactive). Also, the slope in test [6] was 0.00294 (inactive).
As to `CC1(C)CC(=O)C2=C(C1)NC(=O)CC2C(=O)NCc1ccc(F)cc1` (stereo not given), the cell count in test [1] worked out at 533. Moreover, the inhibition was -11.5% (inactive) in test [1], 3.2% (inactive) in test [3], 7.38% (inactive) in test [7] and 5.77% (inactive) in test [8]. For the same molecule, the inhibition of aggregation in test [2] is -1.8% (inactive). In addition, the nuclei count in test [2] worked out at 86.7%; in test [3], 87.8%. The fluorescence slope in test [4] was -0.342 (inactive). For the same molecule, the NADPH fluorescence slope in test [5] is -4.7e-05 (inactive). The slope in test [6] is 0.00523 (inactive).
Regarding `COc1ccc(-c2nnc(SCC(=O)NC(C)c3ccccc3)o2)cc1` (stereo not given), in test [1], the cell count came to 617. The inhibition is 4.4% (inactive) in test [1], -7.4% (inactive) in test [3], 5.82% (inactive) in test [7] and 18.9% (inactive) in test [8]. In addition, in test [2], the inhibition of aggregation is -59% (inactive). The values for the nuclei count in test [2] and in test [3] were 104% and 111%, respectively. In addition, the fluorescence slope in test [4] was -0.593 (inactive). The NADPH fluorescence slope in test [5] was -2.5e-05 (inactive). In addition, in test [6], the slope was 0.00661 (inactive).
Take `CCN(CC)C1CCCCC1NS(=O)(=O)c1ccc(Cl)cc1` (stereo not given): the cell count in test [1] was 528. The inhibition in test [1] was -9.2% (inactive); in test [3] it was -17.6% (inactive); in test [7], 45.1% (inactive); in test [8], 28% (inactive). In test [2], the inhibition of aggregation was 14.4% (inactive). Moreover, the results for the nuclei count in test [2] and in test [3] were 96.8% and 82.7%, respectively. Further, in test [4], the fluorescence slope was -0.538 (inactive). In test [5], the NADPH fluorescence slope was -1.7e-06 (inactive). Besides, in test [6], the slope was 0.00692 (inactive).
